Data from ChEMBL document CHEMBL4513216, “Probing the Open Global Health Chemical Diversity Library for Multistage-Active Starting Points for Next-Generation Antimalarials” (ACS Infect Dis, 2020).
Hit rate of the full screen: of about 65,000 compounds, about 2,100 (3.2%) showed an effect of 50% or more. The median lay at about -52%. The list comes from a sample in which strong results are over-represented; it also holds similar structures and randomly drawn compounds.

Each molecule was assayed on Plasmodium falciparum (assay: Screen against P. falciparum Asexual Blood Stage (ABS), at 5uM). Details: tested at 5 uM.
Format: functional, Dd2

Compared with `CCSc1cncc(N2CCC(NC(=O)C3CCCCC3)CC2)n1`, `Cc1ccnc(N2CCC(OCCN3CCCCC3)C2)n1` (centres undefined) is lower in INHIBITION: -11.6% for the first, -83.8% for the second.

Compared with `O=c1cc(N2CCCC2)cnn1CC(F)F`, `Cn1cnc2c(N3CCCC3)nc(C3CCNCC3)cc21` is higher in INHIBITION: -88.9% for the first, -31.4% for the second.

Compared with `CC(C)COCC1CN(Cc2ccc3c(c2)OCO3)Cc2ncn(C)c21` (centres undefined), `CCOCc1cnc2n1CCN(C(=O)c1cn(C)c3ccccc13)C2C` (centres undefined) is lower in INHIBITION: 38.7% for the first, -9.29% for the second.

Compared with `CCC(O)(CNCc1ncc[nH]1)c1ccc(Br)cc1` (centres undefined), `CCC(O)(CNCc1ccncc1)c1ccc(Br)cc1` (centres undefined) is lower in INHIBITION: 67.5% for the first, 8.37% for the second.

Going from `COc1cc(NCc2ncc[nH]2)ccc1Br` to `CCOCC(=O)NCc1cc(Br)ccc1OC(F)F`, the INHIBITION rises from -173% to -119%.

Going from `O=C(c1ccsc1)N1CCc2ncc(Cn3cncn3)n2CC1` to `O=C(c1ccc[nH]1)N1CCn2cc(Cn3cccn3)nc2C1`, the INHIBITION falls from -17.9% to -68.4%.

First: COCC(=O)Nc1ccc(-c2noc([C@@H]3CCCN3C)n2)cn1
Second: COCC(=O)Nc1ccc(-c2noc([C@@H]3CCCN3)n2)cn1
The INHIBITION of the first is lower: -28.7% for the first, 52.6% for the second.

Compared with `COCCNc1ccc(-c2noc([C@@H]3CCCN3)n2)cn1`, `Cc1cccc(-c2c[nH]c(C3CCCN3)n2)c1` (centres undefined) is lower in INHIBITION: 39.8% for the first, -5.91% for the second.

First: CN(C)c1cc2c(nn1)CCN(C(=O)C1Cc3ccccc3O1)C2 (centres undefined)
Second: CN(C)C(=O)N1CCC(c2nc3ccc(-c4ccccc4)cn3n2)CC1
The INHIBITION of the first is lower: -78.5% for the first, -52.3% for the second.

Going from `O=C(c1cscn1)N1CCO[C@H]2[C@@H](Oc3ccccn3)CC[C@@H]21` to `N#Cc1ccc(C(=O)N2CCC(c3ncc[nH]3)CC2)cn1`, the INHIBITION falls from -20.9% to -111%.

Compared with `Cc1csc(C(=O)N2CCC(O)(CN3CCc4ccccc4C3)C2)c1` (centres undefined), `Cn1nccc1-c1ncc2c(c1C(=O)O)CCN(Cc1ccccc1)C2` is lower in INHIBITION: -1.9% for the first, -41.8% for the second.

First: O=C(NCc1ccccc1Cl)c1[nH]nc2c1CS(=O)(=O)CC2
Second: CC(=O)NCCCNCc1ccc(Cl)c2cccnc12
The INHIBITION of the first is lower: -148% for the first, -36.6% for the second.

Going from `Cn1cc(CN2CCCCC2c2ccc(-c3cnn(C)c3)nc2)cn1` (centres undefined) to `Cn1cc(CN2CCCCC2c2ccc(-c3cccc(Cl)c3)nc2)cn1` (centres undefined), the INHIBITION rises from -15.7% to 55.3%.

Going from `Cn1cc(CN2CCCCC2c2ccc(-c3cccc(F)c3)nc2)cn1` (centres undefined) to `Cc1cnn(CCNCc2csc(-c3ccc(F)cc3)n2)c1`, the INHIBITION falls from 2.27% to -58%.

Compared with `Cc1nc(O)c2nnn(C[C@H]3CCCN3C(=O)c3ccccc3C)c2n1`, `Cc1nc(C)n(CC2CCCN2Cc2nc(-c3ccco3)no2)n1` (centres undefined) is lower in INHIBITION: -51% for the first, -131% for the second.

First: CC(c1ccc(F)cc1F)N1CCN(CCC(=O)O)CC1 (centres undefined)
Second: CC(c1ccc(F)cc1F)N1CCN(CCC(=O)NC(N)=O)CC1 (centres undefined)
The INHIBITION of the first is lower: -11.3% for the first, 64% for the second.

Going from `CC(SCCC(=O)NC(N)=O)c1ccc(F)cc1F` (centres undefined) to `COC(=O)C(c1cc(F)ccc1F)N(C)C(=O)c1cnc(C)cn1` (centres undefined), the INHIBITION falls from -47% to -85.1%.

Compared with `C=C(C)CNC1CCCN(Cc2noc(C3CC3)n2)C1` (centres undefined), `Cc1nc(CN(C)C2CCN(CCC(=O)N3CCOCC3)C2)no1` (centres undefined) is lower in INHIBITION: 32.4% for the first, -30.8% for the second.

First: Cc1ccc2c(c1)C(NC(=O)N(C)C)CC21CCN(C(C)C)CC1 (centres undefined)
Second: CN(C)C(=O)CC1CC2(CCN(Cc3ccsc3)CC2)c2ccccc21 (centres undefined)
The INHIBITION of the first is lower: -82% for the first, 14.2% for the second.

Going from `O=C(C(CNCc1ccccn1)c1ccccc1)N1CCOCC1` (centres undefined) to `O=C(C(CNCc1cccnc1)c1ccccc1)N1CCOCC1` (centres undefined), the INHIBITION falls from -29.2% to -52.2%.

Going from `Clc1cccc(C(CNc2ncccn2)N2CCOCC2)c1` (centres undefined) to `Clc1cccc(C(CNCc2ccccn2)N2CCOCC2)c1` (centres undefined), the INHIBITION rises from -57% to 53.1%.

First: Clc1cccc(C(CNCc2cccnc2)N2CCOCC2)c1 (centres undefined)
Second: Cc1ccc(C(CNCc2cccnc2)N2CCOCC2)s1 (centres undefined)
The INHIBITION of the first is higher: 56.9% for the first, -0.0343% for the second.

Compared with `CCC(C(=O)N1CCS(=O)(=O)CC1)n1cccn1` (centres undefined), `O=C(C1CCS(=O)(=O)CC1)N1C[C@@H]2CC[C@H]1CN(Cc1ccccc1)C2` is higher in INHIBITION: -77.5% for the first, -51.3% for the second.

Compared with `CN(C)C(=O)c1ccc2c(c1)nc(N1CC[C@H](O)C1)n2C`, `CN(C)C(=O)c1cnn2c1OCCC2` is lower in INHIBITION: -58.1% for the first, -117% for the second.

First: CN(c1ccc(Cl)c(C(=O)NCCCN2CCOCC2)c1)S(C)(=O)=O
Second: COc1ccc(CN(CCC#N)CCN2CCOCC2)cc1OC
The INHIBITION of the first is lower: -93.1% for the first, -43.2% for the second.

Going from `O=C(CCCNC(=O)c1cnccn1)Nc1ncc[nH]1` to `O=C(CCCNCc1ccc(Cl)c2cccnc12)NC1CC1`, the INHIBITION rises from -63.2% to 11.3%.

Compared with `CC(C)COCCC(=O)NCc1cn2cc(Br)ccc2n1`, `Cc1cnn(CCNCc2csc(-c3ccc(C)o3)n2)c1` is lower in INHIBITION: -27.3% for the first, -32.6% for the second.

First: CN(C)[C@@H]1C[C@@H](CO)N(C(=O)Nc2cccc(F)c2F)C1
Second: CN(C)C(=O)CC1CC2(CCNCC2)c2cc(F)ccc21 (centres undefined)
The INHIBITION of the first is lower: -46.8% for the first, -22.3% for the second.

First: OCCOc1ccccc1CN1CCCC(O)(CO)C1 (centres undefined)
Second: O=C1NCC2(CCCN(Cc3ccccc3OCCO)C2)O1 (centres undefined)
The INHIBITION of the first is higher: -48.1% for the first, -55.2% for the second.

Going from `OCC1(O)CCCN(Cc2ccccc2OCCc2ccccc2)CC1` (centres undefined) to `O=C(COc1ccccc1)N1C[C@@H]2COC[C@]2(COc2cccnc2)C1`, the INHIBITION falls from 65.1% to -110%.

First: CO[C@H]1CN(C(=O)OC(C)(C)C)CC1NCc1ccoc1 (some centres undefined)
Second: CN(Cc1noc(C(C)(C)C)n1)C1CCCN(c2cccnn2)C1 (centres undefined)
The INHIBITION of the first is lower: -73.1% for the first, -18.2% for the second.

Compared with `c1cnc(N2CCC(OCCN3CCCCC3)C2)nc1` (centres undefined), `COc1ccnc(N2CCC(OCCN3CCCCC3)C2)n1` (centres undefined) is higher in INHIBITION: -58% for the first, 51.2% for the second.

First: Cc1cnc(N2CCC(OCCN3CCCCC3)C2)nc1C (centres undefined)
Second: Cc1cc(C)nc(N2CCC(OCCN3CCCCC3)C2)n1 (centres undefined)
The INHIBITION of the first is higher: 23.5% for the first, 13.3% for the second.

Compared with `CC(C)(C)c1nccc(N2CCC(OCCN3CCCCC3)C2)n1` (centres undefined), `CC(C)c1nccc(CN2CCCC(O)(CN3CCCC3)C2)n1` (centres undefined) is lower in INHIBITION: 62.5% for the first, -69.7% for the second.

Going from `CN(C)C(=O)CN1C[C@H]2CC[C@@H](C1)N(C(=O)CCn1cncn1)C2` to `CCOC(=O)[C@H]1[C@@H](O)C(=O)N(C)C12CCN(C(=O)CC1CCCC1)CC2`, the INHIBITION rises from -87.6% to -1.62%.

Compared with `O=C(NC1CC1)N1CCc2ccc(=O)n(CCN3CCCC3)c2CC1`, `Cn1cnc2c(N3CCCC3)nc(C3CCN(CC4CC4)CC3)cc21` is higher in INHIBITION: -113% for the first, 68.8% for the second.

First: Cc1cnn(CCNCc2csc(-c3cccs3)n2)c1
Second: Cc1cnn(CCNCc2csc(-c3ccco3)n2)c1
The INHIBITION of the first is lower: -51.7% for the first, 54.9% for the second.

First: Cc1cnn(CCNCc2csc(-c3ccccc3)n2)c1
Second: Cc1cnn(CC(C)NCc2csc(-c3ccco3)n2)c1 (centres undefined)
The INHIBITION of the first is higher: 66.6% for the first, -84% for the second.

Compared with `C=C1C(C)(C)[C@@H]2CC[C@]1(C(=O)N1CCC(n3cc(CO)nn3)CC1)C2`, `Cn1cc(-c2nc(C3CCN(CC4CC4)CC3)cc3c2ncn3C)cn1` is lower in INHIBITION: -90.8% for the first, -98.2% for the second.

Compared with `Cc1nc(C)n(CC2CCCN2Cc2nc(-c3cccs3)no2)n1` (centres undefined), `Cc1nc(C)n(CC2CCCN2Cc2cc(-c3cccs3)on2)n1` (centres undefined) is higher in INHIBITION: 23.3% for the first, 65.2% for the second.

Compared with `Cc1nc(C)n(CC2CCCCN2Cc2nc(-c3ccoc3)no2)n1` (centres undefined), `Cc1nc(C)n(CC2CCCCN2Cc2nc(-c3ccco3)no2)n1` (centres undefined) is higher in INHIBITION: -49.9% for the first, 61.7% for the second.

Compared with `Cc1nc(C)n(CC2CCCN2Cc2coc(-c3cccs3)n2)n1` (centres undefined), `c1cnnc(N2CCCC(NCc3nc(-c4ccco4)no3)C2)c1` (centres undefined) is lower in INHIBITION: -63.6% for the first, -78.3% for the second.

First: Cc1oc(-c2ccccc2)nc1CN1CCC(c2ccnn2C)CC1
Second: Cn1nc(N2CCCC(C(=O)Nc3nc4ccccc4[nH]3)C2)ccc1=O (centres undefined)
The INHIBITION of the first is higher: -18.9% for the first, -105% for the second.

Compared with `Cc1nc(C(=O)N2CCOCC2)cc(N2CCC(C(N)=O)CC2)n1`, `CC(C)(O)CN1CCN(C(=O)c2ccc(Cl)c3cccnc23)CC1` is higher in INHIBITION: -45.2% for the first, -2.98% for the second.

First: COCC(=O)N1CCN(Cc2cccnc2)c2ncccc2C1
Second: CN1CCN(S(=O)(=O)c2cccnc2)c2cnccc21
The INHIBITION of the first is higher: -53.1% for the first, -111% for the second.

Compared with `CC1CCN(S(=O)(=O)c2cccnc2)c2ccccc2S1` (centres undefined), `CCn1cc(S(=O)(=O)N2CCC(C)Sc3ccccc32)cn1` (centres undefined) is lower in INHIBITION: 55% for the first, -0.433% for the second.

Going from `CS(=O)(=O)N1CCCC1CS(=O)(=O)c1ccccc1` (centres undefined) to `CN(C)c1ncc(I)c(C2CCCCN2S(C)(=O)=O)n1` (centres undefined), the INHIBITION rises from -100% to -17.7%.

Compared with `CN(C)CC(Nc1nc(N)nc2c1CCNCC2)c1ccccc1` (centres undefined), `O=C1CNc2ncnc(N3CCN(c4ccccc4F)CC3)c2N1` is higher in INHIBITION: -104% for the first, -21.3% for the second.

First: Cc1cc(C)n(CC(C)NC(=O)NCc2c(C)cc(C)[nH]c2=O)n1 (centres undefined)
Second: CC(C)(C)[S+]([O-])CCNC(=O)c1ccc(Cl)c2cccnc12 (centres undefined)
The INHIBITION of the first is lower: -51.8% for the first, -46.8% for the second.

Going from `CCOc1ccc(CN(CCC#N)CCN2CCOCC2)cc1OC` to `N#CCCN(CCN1CCOCC1)Cc1ccc(F)c(Br)c1`, the INHIBITION rises from -99% to 52.6%.

Going from `CC(C)C(=O)N1CCC2(CC1)COCCN2Cc1ccc(F)cc1` to `O=C1CNc2ncnc(Nc3cnn(Cc4ccc(F)cc4)c3)c2N1`, the INHIBITION falls from -29.9% to -134%.

Compared with `CN(Cc1ccc(F)cc1F)Cc1cc2c(cc1Br)OCCO2`, `Cc1ccc(F)c(N2CCCC(Nc3nccn4cnnc34)C2=O)c1` (centres undefined) is lower in INHIBITION: -30.1% for the first, -141% for the second.

Going from `Cn1cc(NS(=O)(=O)c2ccc3c(c2)CCCC3)ccc1=O` to `CCS(=O)(=O)NCCNCc1ccc(Cl)c2cccnc12`, the INHIBITION rises from -133% to 61.5%.

Going from `CC(C)(O)CSCCNCc1ccc(Cl)c2cccnc12` to `CN(C)c1ncc(I)c(C2CCCN2C)n1` (centres undefined), the INHIBITION falls from 67.7% to 20.7%.

In the case of `CN(C)c1ncc(I)c(C2CCCCN2C)n1` (centres undefined), the INHIBITION was 57.8%.
